High-throughput results: PubChem, several laboratories
ABHD5-PLIN5 inh – ABHD5-PLIN5 protein interaction inhibition. Q00G26+Q8WTS1. Split G. princeps luciferase complementation, luminescence, 4 h. inhibition, % at 4 µM. 0.78% of 360,000 active. AID 602281;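 active = inhibition above the mean inhibition across every tested compound plus 3 SD, cut at about 22% in these data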;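 note: 0% = DMSO only wells and the 100% control is not disclosed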
TLR4 MyD88 comp – inhibitors of human TLR4-MyD88 binding; HeLa CL3-4 TLR4/MyD88 BLA complementation, FRET ratio; inhibition, % at 8.4 µM; 0.18% of 200,000 active; in the data active = inhibition above about 25%;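 note: 0% = vehicle and 100% = reference inhibitor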
Target sequence (O00206 whole entry, looked up): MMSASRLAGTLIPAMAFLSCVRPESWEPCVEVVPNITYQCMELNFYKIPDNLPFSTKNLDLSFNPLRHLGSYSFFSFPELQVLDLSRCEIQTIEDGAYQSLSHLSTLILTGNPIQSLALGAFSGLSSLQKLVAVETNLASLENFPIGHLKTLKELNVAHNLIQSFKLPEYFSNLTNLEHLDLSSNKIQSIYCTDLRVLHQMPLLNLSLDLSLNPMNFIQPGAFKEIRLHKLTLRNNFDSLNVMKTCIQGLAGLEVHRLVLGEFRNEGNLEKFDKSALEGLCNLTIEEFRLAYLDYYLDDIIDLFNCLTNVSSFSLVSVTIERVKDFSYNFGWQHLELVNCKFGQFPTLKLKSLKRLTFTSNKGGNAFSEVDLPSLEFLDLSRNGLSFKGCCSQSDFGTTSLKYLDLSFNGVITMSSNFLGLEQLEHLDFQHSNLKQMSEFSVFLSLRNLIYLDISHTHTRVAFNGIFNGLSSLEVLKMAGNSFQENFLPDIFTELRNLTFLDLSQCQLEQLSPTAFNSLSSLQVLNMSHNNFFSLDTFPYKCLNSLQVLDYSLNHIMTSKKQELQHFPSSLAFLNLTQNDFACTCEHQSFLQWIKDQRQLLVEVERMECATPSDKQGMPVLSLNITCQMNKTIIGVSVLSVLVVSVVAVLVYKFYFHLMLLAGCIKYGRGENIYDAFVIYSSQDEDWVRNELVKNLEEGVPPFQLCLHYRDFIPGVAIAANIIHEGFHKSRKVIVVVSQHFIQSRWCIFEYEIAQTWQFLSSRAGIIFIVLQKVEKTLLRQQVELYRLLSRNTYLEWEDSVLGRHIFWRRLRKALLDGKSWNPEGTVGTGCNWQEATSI
Target sequence (Q99836 whole entry, looked up): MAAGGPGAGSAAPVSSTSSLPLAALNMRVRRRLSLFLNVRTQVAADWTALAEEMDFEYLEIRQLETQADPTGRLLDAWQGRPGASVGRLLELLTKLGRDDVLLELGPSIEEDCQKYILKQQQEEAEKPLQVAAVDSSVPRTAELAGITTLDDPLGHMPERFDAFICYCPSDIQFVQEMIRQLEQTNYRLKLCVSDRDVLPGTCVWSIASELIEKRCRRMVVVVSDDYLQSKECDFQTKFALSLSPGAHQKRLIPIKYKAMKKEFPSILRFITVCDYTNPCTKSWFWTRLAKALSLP
TLR9-MyD88 block – inhibitors of human TLR9-MyD88 binding; inhibition, % at 4.98 µM; CHO BLA complementation TLR9-MyD88, CCF4 FRET ratio; 0.21% of 340,000 active; Q9NR96+Q99836; AID 504734;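 active = inhibition above the mean over all tested compounds plus 3 SD, cut at about 21% in these data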;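 note: 0% = DMSO only wells and 100% = clavulanate BLA inhibitor control wells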
Granule exo inh – blocks lytic granule exocytosis; TALL-104 LAMP-1 surface exposure, flow cytometry; cells stimulated with thapsigargin and PMA; inhibition, % at 10 µM; 0.66% of 360,000 active;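 active = inhibition above about 55%, limit read from the data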
PRMT1 inh – blocks human protein arginine methyltransferase 1. Q99873. recombinant PRMT1, activity-based probe fluorescence polarization. inhibition, % at 2.79 µM. 1.3% of 370,000 active;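 active = inhibition above about 21% made by adding two undisclosed values, limit read from the data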
NOD2-RIPK2 inh – NOD2-RIPK2 protein interaction inhibition. 0.38% of 360,000 active. CHO BLA complementation NOD2-RIPK2, CCF4 ratio. inhibition, % at 4.98 µM. O43353. AID 624267; in the data active = inhibition above about 21%;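 note: 0% = vehicle only and 100% = reference blocker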
TLR4 MyD88 cnf – confirmation of human TLR4-MyD88 binding inhibitors. 50% of 350 active. AID 941. shares compounds with TLR4 MyD88 comp. inhibition, % at 8.4 µM. HeLa CL3-4 BLA complementation, CCF4 FRET ratio;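 active = mean inhibition across three repeat runs above about 25% carried over from the earlier screen, limit read from the data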;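 note: plate controls were DMSO only for no effect and clavulanic acid blocking BLA at full dose for full effect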
BLA inh HeLa – counter-screen for TLR4-MyD88 inhibitors: beta-lactamase reporter inhibitors; inhibition, % at 8.4 µM; shares compounds with TLR4 MyD88 comp; HeLa BLA reporter, CCF4 FRET ratio; 63% of 350 active;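 active = mean inhibition over three repeats above about 26% taken from the earlier screen, limit read from the data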;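 note: HeLa cells stably expressing beta-lactamase reporter as counterscreen for TLR4-MyD88 inhibitors; 0% = DMSO and 100% = clavulanic acid full inhibition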
TLR9-MyD88 cf – confirmation of human TLR9-MyD88 binding inhibitors. shares compounds with TLR9-MyD88 block. CHO TLR9/MyD88 BLA complementation, CCF4 FRET ratio. inhibition, % at 4.98 µM. 51% of 680 active. AID 540250;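 active = mean inhibition across three repeats above about 21% taken from the earlier screen, limit read from the data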;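 note: blue over green emission ratio reports constitutive TLR9 MyD88 association via BLA complementation; 0% = DMSO vehicle wells and 100% = clavulanate BLA inhibitor wells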
BLA counter – beta-lactamase reporter inhibition, counter-screen artifact. shares compounds with TLR9-MyD88 block. CHO-BLA cells, CCF4 FRET ratio, BLA reporter. inhibition, % at 4.98 µM. 7% of 680 active. AID 540251;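 active = mean inhibition above a 50% cutoff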;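 note: counterscreen of TLR9-MyD88 hits on CMV-driven BLA in CHO-K1 cells; 0% = DMSO alone and 100% = clavulanate blocking BLA; higher means less blue over green ratio so more BLA blockade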
TLR9 CHO cytotox – CHO cell toxicity counter-screen for TLR9-MyD88 inhibitors | inhibition, % at 4.98 µM | 39% of 680 active | TLR9-MyD88 CHO cells cytotoxicity, luminescence | AID 588336 | shares compounds with TLR9-MyD88 block; in the data active = inhibition above about 11%
ABHD5 PLIN5 conf – confirmation of human ABHD5-PLIN5 interaction inhibitors; shares compounds with ABHD5-PLIN5 inh; biochemical ABHD5-PLIN5 interaction, luminescence; inhibition, % at 4 µM; 67% of 2,200 active; in the data active = inhibition above about 23%;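 note: 0% = DMSO vehicle wells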
HNF4 split-luc – HNF4 split-luciferase signal hit, counter-screen; shares compounds with ABHD5-PLIN5 inh; HNF4 dimerization, luminescence, biochemical; inhibition, % at 4 µM; 77% of 2,200 active; AID 651674;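 active = mean inhibition across replicate wells exceeding the computed hit threshold, cut at about 13% in these data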;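 note: light from luciferase halves that rejoin when HNF4 fusion proteins dimerize; 0% = DMSO only wells and the 100% control is not given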
* marks the source's active call; other numbers are inactive results. In the library only some 2.6% were active in any assay of this set; here they are far more common.

How did O=C(C1=NN(c2ccccc2)C2C(=O)N(c3cccc(Cl)c3)C(=O)C12)c1ccccc1 (configuration not stated) do in these assays?
ABHD5-PLIN5 inh: -4; TLR4 MyD88 comp: 46*; TLR9-MyD88 block: 28*; Granule exo inh: 1; PRMT1 inh: 3; NOD2-RIPK2 inh: 35*; TLR4 MyD88 cnf: 27*; BLA inh HeLa: 45*; TLR9-MyD88 cf: 25*; BLA counter: 28; TLR9 CHO cytotox: 3

Results for Cc1ccc(-n2c(Cl)c(Cl)nc(Cl)c2=O)cc1 ?
ABHD5-PLIN5 inh: 85*; TLR4 MyD88 comp: 27*; TLR9-MyD88 block: 48*; Granule exo inh: 28; NOD2-RIPK2 inh: 84*; TLR4 MyD88 cnf: 19; BLA inh HeLa: 22; TLR9-MyD88 cf: 49*; BLA counter: 40; TLR9 CHO cytotox: 99*

What do the screens show for `Cn1cccc1/C=C1\CCC/C(=C\c2cccn2C)C1=O`?
ABHD5-PLIN5 inh: 48*; TLR4 MyD88 comp: 35*; TLR9-MyD88 block: 23*; Granule exo inh: 5; PRMT1 inh: 15; NOD2-RIPK2 inh: -5; TLR4 MyD88 cnf: 20; BLA inh HeLa: 45*; TLR9-MyD88 cf: 26*; BLA counter: 23; TLR9 CHO cytotox: -3; ABHD5 PLIN5 conf: 19; HNF4 split-luc: 40*

Results for COc1ccc(N(CC(=O)N/N=C/c2ccc(-c3ccc([N+](=O)[O-])cc3)o2)S(=O)(=O)c2ccc(C)cc2)cc1Cl ?
ABHD5-PLIN5 inh: 6; TLR4 MyD88 comp: 71*; TLR9-MyD88 block: 64*; Granule exo inh: 2; PRMT1 inh: 9; NOD2-RIPK2 inh: 17; TLR4 MyD88 cnf: 65*; BLA inh HeLa: 95*; TLR9-MyD88 cf: 59*; BLA counter: 61*; TLR9 CHO cytotox: 5

How did CCc1cc2c(=O)c(-c3nc4ccccc4n3C)c(COCC(=O)O)oc2cc1OC(=O)C(C)(C)C do in these assays?
ABHD5-PLIN5 inh: 8; TLR4 MyD88 comp: 43*; TLR9-MyD88 block: 49*; Granule exo inh: 0; PRMT1 inh: -1; NOD2-RIPK2 inh: 1; TLR4 MyD88 cnf: -6; BLA inh HeLa: 13; TLR9-MyD88 cf: 2; BLA counter: 0; TLR9 CHO cytotox: 3

Results for Cc1ccc2nc(-c3cccc(Br)c3)c(Cc3ccsc3)n2c1 ?
PRMT1 inh: -3

What do the screens show for `Cc1ccc(NS(=O)(=O)c2ccc(C(=O)NCCCN3CCCC3=O)cc2)cc1`?
ABHD5-PLIN5 inh: 2; TLR9-MyD88 block: 7; Granule exo inh: 28; PRMT1 inh: 3; NOD2-RIPK2 inh: -6

What do the screens show for `COc1ccccc1NS(=O)(=O)c1cc([N+](=O)[O-])ccc1N/N=C/c1c[nH]c2ccccc12`?
ABHD5-PLIN5 inh: 10; TLR4 MyD88 comp: 39*; TLR9-MyD88 block: 49*; Granule exo inh: 14; PRMT1 inh: -2; NOD2-RIPK2 inh: 4; TLR4 MyD88 cnf: 27*; BLA inh HeLa: 56*; TLR9-MyD88 cf: 45*; BLA counter: 44; TLR9 CHO cytotox: 3

What do the screens show for `COc1cccc(/C=C2\C(=O)N(c3cccc(C)c3)C(=O)c3ccccc32)c1`?
ABHD5-PLIN5 inh: 1; TLR4 MyD88 comp: 29*; TLR9-MyD88 block: 24*; Granule exo inh: -6; PRMT1 inh: -2; NOD2-RIPK2 inh: -12; TLR4 MyD88 cnf: 41*; BLA inh HeLa: 38*; TLR9-MyD88 cf: 46*; BLA counter: 47; TLR9 CHO cytotox: 4

Results for COc1ccc(/C=C/C(=O)c2cc(Br)ccc2OC(=O)c2ccco2)cc1OC ?
ABHD5-PLIN5 inh: 1; TLR4 MyD88 comp: -2; TLR9-MyD88 block: -6; Granule exo inh: -1; PRMT1 inh: -3; NOD2-RIPK2 inh: -1

Results for CCOC(=O)c1csc(NC(=O)C2CCCN(S(=O)(=O)c3ccc(Br)s3)C2)n1 (configuration not stated) ?
PRMT1 inh: -2

What do the screens show for `COc1cc(C2/C(=C(\O)c3ccc4c(c3)OCCO4)C(=O)C(=O)N2Cc2ccco2)ccc1O` (configuration not stated)?
ABHD5-PLIN5 inh: 0; TLR9-MyD88 block: -5; Granule exo inh: 0; PRMT1 inh: 5; NOD2-RIPK2 inh: -1

What do the screens show for `O=C1c2cccc3c([N+](=O)[O-])ccc(c23)C(=O)N1c1ccc(Cl)cn1`?
ABHD5-PLIN5 inh: 4; TLR4 MyD88 comp: 86*; TLR9-MyD88 block: 73*; Granule exo inh: 54; PRMT1 inh: 10; NOD2-RIPK2 inh: 85*; TLR4 MyD88 cnf: 87*; BLA inh HeLa: 111*; TLR9-MyD88 cf: 68*; BLA counter: 86*; TLR9 CHO cytotox: 94*

Results for O=C(OC12CCCN(C1)/C(=C/c1ccc(Cl)cc1)C2)c1ccco1 (configuration not stated) ?
PRMT1 inh: 0

How did COC(=O)[C@]12C[C@H](CC(=O)N3CCC(c4ccccc4)CC3)C(=O)N(Cc3ccccc3)C1=C[C@H](C1CCCC1)O[C@@H]2C do in these assays?
PRMT1 inh: -3

Results for CN(Cc1ccccc1)CC1CCCN(CCc2ccccc2F)C1 (configuration not stated) ?
ABHD5-PLIN5 inh: -8; TLR9-MyD88 block: 8; Granule exo inh: 54; PRMT1 inh: -5; NOD2-RIPK2 inh: 0

How did Cn1c(=O)c([N+](=O)[O-])c(-n2ccnc2)c2ccccc21 do in these assays?
ABHD5-PLIN5 inh: 23*; TLR4 MyD88 comp: 25*; TLR9-MyD88 block: 4; Granule exo inh: -1; PRMT1 inh: 8; NOD2-RIPK2 inh: 5; TLR4 MyD88 cnf: -5; BLA inh HeLa: -13; ABHD5 PLIN5 conf: 2; HNF4 split-luc: 11
